Measurements: PubChem BioAssay (EPA / NIEHS)
Values joined by “and” are separate entries in the source; they are usually repeats but may differ in a detail not shown here. Equal entries are not always repeated. Records with an inconclusive call do not appear. Active and inactive are the calls of the source. How the source made its calls, unless noted: active means hit-call score of the fitted dose curve at least 0.9, where 1 is the maximum; inconclusive means response in the unintended direction; inactive means score below 0.9.

Experiments:
[1] = molecular target: mouse Peroxisome Proliferator-activated Receptor gamma (PPARg), Pparg (gene 19016) (UniProt P37238); assay: ATG_mPPARg_XSP2: Attagene TRANS-FACTORIAL Multi-Species (XSP2) HepG2 Assay for mouse Peroxisome Proliferator-activated Receptor gamma (PPARg) (AID 2283830);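 further: hits are gains in reporter mRNA above DMSO so AC50 marks activation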
Chain of mouse Peroxisome Proliferator-activated Receptor gamma (PPARg), Pparg (gene 19016) (P37238 whole entry, looked up, the tested form may be a part): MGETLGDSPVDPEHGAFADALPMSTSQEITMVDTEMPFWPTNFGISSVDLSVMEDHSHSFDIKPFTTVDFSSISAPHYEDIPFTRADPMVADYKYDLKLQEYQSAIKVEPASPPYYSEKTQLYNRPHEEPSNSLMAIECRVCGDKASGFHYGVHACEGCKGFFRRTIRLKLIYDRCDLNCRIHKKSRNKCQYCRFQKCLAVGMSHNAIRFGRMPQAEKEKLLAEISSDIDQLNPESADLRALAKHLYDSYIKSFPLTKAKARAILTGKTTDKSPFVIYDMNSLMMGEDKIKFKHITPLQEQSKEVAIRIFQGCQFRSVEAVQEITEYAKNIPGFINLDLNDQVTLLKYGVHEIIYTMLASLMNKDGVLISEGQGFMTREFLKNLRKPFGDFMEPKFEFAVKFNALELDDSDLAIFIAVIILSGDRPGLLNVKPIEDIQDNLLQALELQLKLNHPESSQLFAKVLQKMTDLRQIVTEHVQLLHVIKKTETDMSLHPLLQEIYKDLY
In short: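 HepG2 cells transiently transfected with GAL4-UAS reporter units for chimeric NR-Gal4 proteins including mouse PPARg, exposed 24 h; medium contained 3 nM 6-alpha-fluorotestosterone and 1.5 nM norgestrel. Reporter mRNA quantified by RT-PCR, HpaI digestion and capillary electrophoresis, vs DMSO.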

[2] = molecular target: Nuclear receptor subfamily 1 group I member 2 (Mus musculus) (UniProt O54915); assay: ATG_mPXR_XSP2: Attagene TRANS-FACTORIAL Multi-Species (XSP1) HepG2 Assay for mouse Pregnane X Receptor (PXR) (AID 2283831)
Chain of Nuclear receptor subfamily 1 group I member 2 (Mus musculus) (O54915 whole entry, looked up, the tested form may be a part): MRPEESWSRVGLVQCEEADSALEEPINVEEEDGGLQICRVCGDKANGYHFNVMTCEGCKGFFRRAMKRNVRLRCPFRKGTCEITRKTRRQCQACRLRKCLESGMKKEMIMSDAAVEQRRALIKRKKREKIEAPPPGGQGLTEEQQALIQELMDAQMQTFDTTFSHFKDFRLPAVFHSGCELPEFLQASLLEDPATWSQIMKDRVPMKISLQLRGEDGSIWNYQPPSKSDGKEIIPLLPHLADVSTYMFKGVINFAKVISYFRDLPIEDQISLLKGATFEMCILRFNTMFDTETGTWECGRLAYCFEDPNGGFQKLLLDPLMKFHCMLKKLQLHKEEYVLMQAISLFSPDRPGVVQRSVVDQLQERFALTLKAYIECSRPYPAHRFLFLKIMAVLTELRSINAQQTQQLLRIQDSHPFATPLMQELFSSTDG
In short: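 HepG2 cells transiently transfected with GAL4-UAS reporter units expressing chimeric NR-GAL4 proteins; reporter mRNA measured 24 h after dosing by RT-PCR with 6-FAM labelling and capillary electrophoresis, gain of signal relative to DMSO.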

[3] = molecular target: zebrafish Thyroid Hormone Receptor alpha (TRa), thraa (gene 30670) (UniProt Q98867); assay: ATG_zfTRa_XSP2: Attagene TRANS-FACTORIAL Multi-Species (XSP1) HepG2 Assay for zebrafish Thyroid Hormone Receptor alpha (TRa) (AID 2283832);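 further: actives raise zebrafish TRa-Gal4 reporter transcript above DMSO baseline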
Chain of zebrafish Thyroid Hormone Receptor alpha (TRa), thraa (gene 30670) (Q98867 whole entry, looked up, the tested form may be a part): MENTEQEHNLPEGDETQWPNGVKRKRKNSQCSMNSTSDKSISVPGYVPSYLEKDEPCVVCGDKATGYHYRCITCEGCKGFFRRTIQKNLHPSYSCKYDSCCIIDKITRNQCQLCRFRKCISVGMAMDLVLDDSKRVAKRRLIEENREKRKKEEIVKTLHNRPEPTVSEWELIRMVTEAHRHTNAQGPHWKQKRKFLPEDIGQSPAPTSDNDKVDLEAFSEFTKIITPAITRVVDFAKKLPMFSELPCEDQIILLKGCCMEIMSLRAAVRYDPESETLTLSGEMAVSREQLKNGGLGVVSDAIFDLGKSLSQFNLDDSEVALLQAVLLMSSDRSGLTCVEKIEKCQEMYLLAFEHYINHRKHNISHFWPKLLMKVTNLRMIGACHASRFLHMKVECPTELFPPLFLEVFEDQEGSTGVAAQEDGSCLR
In short: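 HepG2 cells transiently transfected with multiplexed GAL4-UAS reporter units expressing chimeric NR-Gal4 proteins; 24 h after dosing, reporter mRNA measured by RT-PCR, FAM labelling, HpaI digestion and capillary electrophoresis; gain of signal versus DMSO baseline.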

[4] = tested on: turtle Thyroid Hormone Receptor, alpha (TRa), gene 101949057; assay: ATG_trTRa_XSP2: Attagene TRANS-FACTORIAL Multi-Species (XSP1) HepG2 Assay for turtle Thyroid Hormone Receptor, alpha (TRa) (AID 2283834);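 further: hits raise reporter mRNA over the DMSO baseline so AC50 marks activators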
In short: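 HepG2 cells transiently transfected with multiplexed GAL4-UAS reporter units expressing chimeric NR-Gal4 proteins were dosed for 24 hours. Reporter mRNA was quantified by RT-PCR with 6-FAM labelling and capillary electrophoresis, gain of signal scored against DMSO.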

[5] = ATG_M_61_XSP2: Attagene TRANS-FACTORIAL Multi-Species (XSP2) HepG2 Assay for M61 Transcription Factor (Internal Marker) (AID 2283835; active means hit-call score of the fitted dose curve at least 0.9, where 1 is the maximum; inactive means score below 0.9;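 further: reporter mRNA of an internal background marker read by RT-PCR and capillary electrophoresis; active means a rise in signal above the DMSO baseline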)
In short: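 First, HepG2 cells are transfected with reporter units under GAL4-UAS control. Next, chemicals are applied for 24 h. Then total RNA is reverse-transcribed, amplified, fluorescently labelled and sized by capillary electrophoresis, with gain of signal scored against DMSO.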

[6] = molecular target: zebrafish Thyroid Hormone Receptor beta (TRb), thrb (gene 30607) (UniProt Q9PVE4); assay: ATG_zfTRb_XSP2: Attagene TRANS-FACTORIAL Multi-Species (XSP1) HepG2 Assay for zebrafish Thyroid Hormone Receptor beta (TRb) (AID 2283836)
Chain of zebrafish Thyroid Hormone Receptor beta (TRb), thrb (gene 30607) (Q9PVE4 whole entry, looked up, the tested form may be a part): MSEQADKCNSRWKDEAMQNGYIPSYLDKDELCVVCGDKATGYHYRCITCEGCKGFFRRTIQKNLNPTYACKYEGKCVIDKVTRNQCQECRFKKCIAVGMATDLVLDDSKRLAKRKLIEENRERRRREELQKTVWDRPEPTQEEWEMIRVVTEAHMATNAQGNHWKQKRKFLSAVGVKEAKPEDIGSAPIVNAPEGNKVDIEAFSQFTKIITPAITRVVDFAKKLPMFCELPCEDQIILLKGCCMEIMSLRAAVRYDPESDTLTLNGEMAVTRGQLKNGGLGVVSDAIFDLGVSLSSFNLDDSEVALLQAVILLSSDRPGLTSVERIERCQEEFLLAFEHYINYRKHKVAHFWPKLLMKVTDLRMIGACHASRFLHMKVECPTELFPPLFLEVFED
In short: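 HepG2 cells transiently transfected with multiplexed GAL4-UAS reporter units expressing chimeric NR-Gal4 proteins; read 24 h after dosing. Reporter mRNA quantified by RT-PCR, 6-FAM labelling, HpaI digest and capillary electrophoresis; gain of signal fitted relative to DMSO.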

[7] = ATG_XTT_Cytotoxicity_XSP2: Cytotoxicity Assessment in the Attagene TRANS-FACTORIAL Multi-Species (XSP2) HepG2 Assay (AID 2283837)
In short: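 HepG2 cells, transiently transfected with multiple reporter constructs, exposed to chemical for 24 h. Cell number assessed with XTT fluorescence read-out; loss of signal fitted relative to DMSO.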

[8] = molecular target: human Thyroid hormone Receptor alpha (TRa), THRA (gene 7067) (UniProt P10827); assay: ATG_hTRa_XSP2: Attagene TRANS-FACTORIAL Multi-Species (XSP2) HepG2 Assay for human Thyroid hormone Receptor alpha (TRa) (AID 2283838)
Chain of human Thyroid hormone Receptor alpha (TRa), THRA (gene 7067) (P10827 whole entry, looked up, the tested form may be a part): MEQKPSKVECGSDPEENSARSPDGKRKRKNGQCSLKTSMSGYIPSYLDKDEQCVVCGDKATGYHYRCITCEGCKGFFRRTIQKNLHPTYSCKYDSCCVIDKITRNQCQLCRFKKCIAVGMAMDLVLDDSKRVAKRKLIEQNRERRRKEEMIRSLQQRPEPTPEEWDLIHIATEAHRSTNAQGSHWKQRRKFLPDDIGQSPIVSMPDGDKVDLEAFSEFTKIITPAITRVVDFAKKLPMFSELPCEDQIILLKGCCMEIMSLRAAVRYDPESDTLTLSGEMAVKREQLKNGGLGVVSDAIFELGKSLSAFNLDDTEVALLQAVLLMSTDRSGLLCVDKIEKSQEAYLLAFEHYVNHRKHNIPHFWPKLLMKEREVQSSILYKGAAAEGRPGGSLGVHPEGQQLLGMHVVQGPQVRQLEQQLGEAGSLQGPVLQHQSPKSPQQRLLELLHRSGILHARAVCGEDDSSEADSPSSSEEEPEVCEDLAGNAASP
In short: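 HepG2 cells transiently transfected with multiplexed GAL4-UAS reporter units and exogenous NR-GAL4 chimeras; 24 h chemical exposure with 3 nM 6-alpha-fluorotestosterone and 1.5 nM norgestrel present. Reporter mRNA measured by RT-PCR, FAM labelling, HpaI digestion, capillary electrophoresis; gain-of-signal versus DMSO.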

[9] = molecular target: frog Thyroid hormone Receptor alpha (TRa), thra-a (gene 397942) (UniProt P15204); assay: ATG_frTRa_XSP2: Attagene TRANS-FACTORIAL Multi-Species (XSP2) HepG2 Assay for frog Thyroid hormone Receptor alpha (TRa) (AID 2283839)
Chain of frog Thyroid hormone Receptor alpha (TRa), thra-a (gene 397942) (P15204 whole entry, looked up, the tested form may be a part): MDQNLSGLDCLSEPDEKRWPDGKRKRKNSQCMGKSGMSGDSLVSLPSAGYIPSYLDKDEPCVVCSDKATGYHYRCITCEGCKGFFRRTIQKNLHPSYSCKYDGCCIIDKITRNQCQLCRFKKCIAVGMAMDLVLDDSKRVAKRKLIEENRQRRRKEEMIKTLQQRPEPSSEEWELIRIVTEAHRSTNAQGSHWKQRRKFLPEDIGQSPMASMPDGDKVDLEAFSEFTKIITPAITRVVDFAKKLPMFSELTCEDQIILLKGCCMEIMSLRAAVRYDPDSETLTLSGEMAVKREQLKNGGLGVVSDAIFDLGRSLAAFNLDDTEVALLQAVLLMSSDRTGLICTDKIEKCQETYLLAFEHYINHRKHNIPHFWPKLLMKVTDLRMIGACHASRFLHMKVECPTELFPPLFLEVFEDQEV
In short: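 HepG2 cells transiently transfected with multiplexed GAL4-UAS reporter units expressing chimeric frog TRα-Gal4; reporter mRNA read 24 h after dosing by RT-PCR, FAM-labelled primer extension, HpaI digest and capillary electrophoresis. Gain of signal fitted versus DMSO.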

[10] = tested on: zebrafish Peroxisome Proliferator-activated Receptor gamma (PPARg), gene 557037; assay: ATG_zfPPARg_XSP2: Attagene TRANS-FACTORIAL Multi-Species (XSP2) HepG2 Assay for zebrafish Peroxisome Proliferator-activated Receptor gamma (PPARg) (AID 2283833);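 further: actives increase reporter signal over DMSO so AC50 reflects activation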
Description: ATG_XSP2_multi-species_TRANS is a cell-based, multiplexed assay created by modifying the existing Attagene TRANS-FACTORIAL system to include a panel of nuclear receptors from some or all the following species: human (Homo sapiens), mouse (Mus musculus), frog (Xenopus laevis), zebrafish (Danio rerio), chicken (Gallus gallus), and turtle (Chrysemys picta). The ECOTOX-FACTORIAL format uses HepG2, a human liver cell line, with measurements taken at 24 hours after chemical dosing in a 24-well plate. Xsp2 included 3 nM 6-alpha-fluorotestosterone and 1.5 nM norgestrel to stimulate the androgen receptor.ATG_zfPPARg_XSP2 is one of 29 assay components measured or calculated from the ATG_XSP2_multi-species_TRANS assay. It is designed to make measurements of mRNA induction, a form of inducible reporter, as detected with fluorescence intensity signals by Reverse transcription polymerase chain reaction (RT-PCR) and Capillary electrophoresis technology.The assay endpoint ATG_zfPPARg_XSP2 was analyzed in the positive analysis fitting direction relative to DMSO as the negative control and baseline of activity. […] Furthermore, this assay endpoint can be referred to as a primary readout, because this assay has produced multiple assay endpoints where this one serves a reporter gene function. […]

SMILES: Oc1ccc2c(c1)-c1ccccc1C2
- AC50 [1]: 43.9 µM (active) and 49.3 µM (active)
- AC50 [2]: 17.1 µM (active) and 44.2 µM (active)
- outcome [3]: inactive
- outcome [4]: inactive
- outcome [5]: inactive
- outcome [6]: inactive
- outcome [7]: inactive
- outcome [8]: inactive
- outcome [9]: inactive

SMILES: Clc1nc(Cl)c(Cl)c(Cl)c1Cl
- AC50 [1]: 1.48 µM (active) and 2.05 µM (active)
- outcome [2]: inactive
- outcome [3]: inactive
- outcome [10]: inactive
- outcome [6]: inactive
- outcome [7]: inactive
- outcome [9]: inactive

SMILES: O=P(OC(CCl)CCl)(OC(CCl)CCl)OC(CCl)CCl
- AC50 [1]: 26.2 µM (active)
- AC50 [2]: 703 nM (active)
- outcome [3]: inactive
- outcome [10]: inactive
- outcome [4]: inactive
- outcome [5]: inactive
- outcome [6]: inactive
- outcome [9]: inactive
